The list is not random: actives were taken first. Their share in the collection is about 2.1%.
Calb FLC – affects C. albicans growth with fluconazole; C. albicans CaCi-2 (fluconazole-resistant clinical isolate) + fluconazole, Alamar Blue growth, 48 h; growth inhibition, % (concentration not given with the values); actives 0.57% (n = 300,000); AID 1979;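 active = growth inhibition above about 58% in most replicates, limit read from the data, passing the limit was not always enough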;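 also: all wells also contain fluconazole at 8 µg/ml as a sub-toxic cotreatment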
Rin1-Abl PPI inh – inhibitors of human Rin1-Abl protein interaction. P00519+Q13671. TR-FRET Rin1/Abl binding, biochemical. inhibition, % at 7.35 µM. actives 0.4% (n = 360,000). AID 588664; in the data active = inhibition above about 5%, passing the limit was not always enough
CTSL1 counter-1 – blocks F. hepatica cathepsin L1 in PFM18AAP counter-screen; recombinant F. hepatica cathepsin L1, Z-Leu-Arg-MCA fluorescence; inhibition, % at 5.96 µM; actives 0.49% (n = 300,000);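 active = inhibition above the mean of all tested compounds plus 3 SD, set per screening campaign, cut at about 17% in these data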
PfM18AAP inh-1 – PfM18AAP enzyme inhibition; recombinant PfM18AAP, H-Glu-NHMec fluorogenic cleavage; inhibition, % at 7.35 µM; actives 1.2% (n = 290,000); AID 1822;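 active = inhibition above the campaign mean inhibition over all tested compounds plus 3 SD, cut at about 28% in these data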
PfM18AAP inh-2 – confirmation of Plasmodium falciparum M18 aspartyl aminopeptidase inhibitors; shares compounds with PfM18AAP inh-1; recombinant PfM18AAP, H-Glu-NHMec fluorogenic cleavage; inhibition, % at 7.35 µM; actives 28% (n = 2,400); AID 2170;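 active = mean inhibition over replicate wells above the hit cutoff set for the earlier primary screen, cut at about 29% in these data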
CTSL1 counter-2 – Cathepsin L (human) inhibition, confirmation; purified cathepsin L1, Z-Leu-Arg-MCA fluorescence; 2,400 tested, under 10 active; inhibition, % at 5.96 µM; shares compounds with PfM18AAP inh-1; AID 2178;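 active = average inhibition across replicates above the hit cutoff set in the earlier primary screen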
Target sequence (P07711 whole entry, looked up): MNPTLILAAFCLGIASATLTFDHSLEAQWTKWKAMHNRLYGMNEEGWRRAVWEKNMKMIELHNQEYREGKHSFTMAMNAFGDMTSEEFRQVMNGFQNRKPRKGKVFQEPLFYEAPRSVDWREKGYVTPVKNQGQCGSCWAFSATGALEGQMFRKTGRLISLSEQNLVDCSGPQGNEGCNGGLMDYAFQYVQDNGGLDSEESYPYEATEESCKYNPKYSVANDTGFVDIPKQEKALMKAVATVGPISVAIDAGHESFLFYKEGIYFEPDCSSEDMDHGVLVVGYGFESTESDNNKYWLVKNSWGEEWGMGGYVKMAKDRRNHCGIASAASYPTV
Numbers stand for hits.

Results for COc1ccc(/C=N/N2C(=O)CSC2=S)cc1 ?
Calb FLC: inactive; Rin1-Abl PPI inh: inactive; CTSL1 counter-1: inactive; PfM18AAP inh-1: 49; PfM18AAP inh-2: inactive; CTSL1 counter-2: inactive

How did COC(=O)[C@H](CC(C)C)NC(=O)c1cc2c(cn1)[nH]c1ccccc12 do in these assays?
Calb FLC: inactive; Rin1-Abl PPI inh: inactive; CTSL1 counter-1: inactive; PfM18AAP inh-1: 39; PfM18AAP inh-2: inactive; CTSL1 counter-2: inactive

How did Cc1[nH]n(-c2ccccc2)c(=O)c1Sc1ccc(Cl)cc1 do in these assays?
Calb FLC: inactive; Rin1-Abl PPI inh: inactive; CTSL1 counter-1: inactive; PfM18AAP inh-1: inactive

How did Cc1ccc(Cl)cc1NC(=O)NCc1cccnc1 do in these assays?
Calb FLC: inactive; Rin1-Abl PPI inh: inactive; PfM18AAP inh-1: inactive

What do the screens show for `CN(C(=O)CSCC(=O)Nc1ccc(Cl)cc1)C1CCCCC1`?
Rin1-Abl PPI inh: inactive

What do the screens show for `O=C(CCl)N(c1ccccc1)c1c[nH]c2ccccc12`?
Calb FLC: inactive; Rin1-Abl PPI inh: inactive; CTSL1 counter-1: inactive; PfM18AAP inh-1: inactive

Results for O=C1/C(=C\c2cccc(O)c2O)SC(=S)N1Cc1ccccc1 ?
Calb FLC: inactive; Rin1-Abl PPI inh: inactive; CTSL1 counter-1: inactive; PfM18AAP inh-1: 58; PfM18AAP inh-2: inactive; CTSL1 counter-2: inactive

How did Cc1cc(=O)[nH]c(SCC(=O)c2ccc(O)c(O)c2)n1 do in these assays?
Calb FLC: inactive; Rin1-Abl PPI inh: inactive; CTSL1 counter-1: inactive; PfM18AAP inh-1: 68; PfM18AAP inh-2: 59; CTSL1 counter-2: inactive

Results for O=C(COc1ccc(S(=O)(=O)Nc2ccccc2)cc1)NCc1ccncc1 ?
Calb FLC: inactive; Rin1-Abl PPI inh: inactive; CTSL1 counter-1: inactive; PfM18AAP inh-1: inactive

Results for Cc1ccc(C)c(NC(=O)NNC(=O)c2cc3occc3[nH]2)c1 ?
Calb FLC: inactive; Rin1-Abl PPI inh: inactive; CTSL1 counter-1: inactive; PfM18AAP inh-1: 49; PfM18AAP inh-2: 29; CTSL1 counter-2: inactive

How did COc1ccc(-c2cc(-c3ccccc3)c(C#N)c(SCC(=O)O)n2)cc1 do in these assays?
Calb FLC: inactive; Rin1-Abl PPI inh: inactive; CTSL1 counter-1: inactive

How did CNC(=S)NNC(=O)c1ccc2c(c1)OCO2 do in these assays?
Calb FLC: inactive; Rin1-Abl PPI inh: inactive; CTSL1 counter-1: inactive; PfM18AAP inh-1: 35; PfM18AAP inh-2: inactive; CTSL1 counter-2: inactive

Results for Cc1nnc(SC(C)C)n(N)c1=O ?
Calb FLC: inactive; Rin1-Abl PPI inh: inactive; CTSL1 counter-1: inactive; PfM18AAP inh-1: inactive

How did COc1ccc(CCNC(=O)CCc2ccsc2)cc1OC do in these assays?
Calb FLC: inactive; Rin1-Abl PPI inh: inactive; CTSL1 counter-1: inactive; PfM18AAP inh-1: inactive

Results for Cc1cc(/C=N/Nc2ccc([N+](=O)[O-])cn2)c(C)n1-c1ccc(C(=O)O)cc1 ?
Calb FLC: inactive; Rin1-Abl PPI inh: inactive; CTSL1 counter-1: inactive; PfM18AAP inh-1: 50.3; PfM18AAP inh-2: inactive; CTSL1 counter-2: inactive

What do the screens show for `O=C(Nc1cccc(Cl)c1)N(CCN1CCOCC1)Cc1ccccc1F`?
Calb FLC: inactive; Rin1-Abl PPI inh: inactive; CTSL1 counter-1: inactive; PfM18AAP inh-1: 71; PfM18AAP inh-2: inactive; CTSL1 counter-2: inactive

How did O=C(NCc1cccnc1)C1c2ccccc2C(=O)N1Cc1ccco1 (centres undefined) do in these assays?
Calb FLC: inactive; Rin1-Abl PPI inh: inactive; CTSL1 counter-1: inactive; PfM18AAP inh-1: inactive

What do the screens show for `CCN(C(=O)/C=C/c1ccc(OC)cc1)C1CCCCC1`?
Calb FLC: inactive; Rin1-Abl PPI inh: inactive; CTSL1 counter-1: inactive; PfM18AAP inh-1: inactive

How did CSc1ccccc1C(=O)Nc1ncn[nH]1 do in these assays?
Calb FLC: inactive; Rin1-Abl PPI inh: inactive; CTSL1 counter-1: inactive; PfM18AAP inh-1: inactive

How did COc1ccc(/C=C2/C(=O)ON=C2C)cc1Cl do in these assays?
Calb FLC: inactive; Rin1-Abl PPI inh: inactive; CTSL1 counter-1: inactive; PfM18AAP inh-1: inactive

What do the screens show for `Cc1nc2ccccn2c1-c1ccnc(=S)[nH]1`?
Calb FLC: inactive; Rin1-Abl PPI inh: inactive; CTSL1 counter-1: inactive; PfM18AAP inh-1: 37.0; PfM18AAP inh-2: inactive; CTSL1 counter-2: inactive

What do the screens show for `Cn1cc(P(=O)(N2CCOCC2)N2CCOCC2)cc1P(=S)(N1CCOCC1)N1CCOCC1`?
Calb FLC: inactive; Rin1-Abl PPI inh: inactive; CTSL1 counter-1: inactive; PfM18AAP inh-1: 37.2; PfM18AAP inh-2: inactive; CTSL1 counter-2: inactive

Results for O=C1C2C3C=CC(CC3)C2C(=O)N1c1ccc(Br)cc1[N+](=O)[O-] (centres undefined) ?
Calb FLC: inactive; Rin1-Abl PPI inh: inactive; CTSL1 counter-1: inactive; PfM18AAP inh-1: inactive

How did O=C(CSc1ncn[nH]1)N1CCCCC1 do in these assays?
Calb FLC: inactive; Rin1-Abl PPI inh: inactive; CTSL1 counter-1: inactive; PfM18AAP inh-1: 45; PfM18AAP inh-2: inactive; CTSL1 counter-2: inactive

Results for NNc1nc(-c2ccccc2)c2cc(Br)ccc2n1 ?
Calb FLC: inactive; Rin1-Abl PPI inh: inactive; CTSL1 counter-1: inactive; PfM18AAP inh-1: 34.9; PfM18AAP inh-2: inactive; CTSL1 counter-2: inactive

What do the screens show for `Cc1cccc(NC(=S)N2CCN(C(=O)c3ccco3)CC2)c1C`?
Calb FLC: inactive; Rin1-Abl PPI inh: inactive; CTSL1 counter-1: inactive; PfM18AAP inh-1: inactive

How did Cc1nc2ccc(S(=O)(=O)NCC(=O)NC(C)c3ccccc3)cc2s1 (centres undefined) do in these assays?
Calb FLC: inactive; Rin1-Abl PPI inh: inactive; CTSL1 counter-1: inactive; PfM18AAP inh-1: 33; PfM18AAP inh-2: inactive; CTSL1 counter-2: inactive

Results for Cc1sc(-n2c(C)cc(/C=N/n3cnnc3)c2C)c(C#N)c1C ?
Calb FLC: inactive; Rin1-Abl PPI inh: inactive; CTSL1 counter-1: inactive; PfM18AAP inh-1: 36; PfM18AAP inh-2: inactive; CTSL1 counter-2: inactive

How did CC(C)C(NC(=O)OCc1ccccc1)C(=O)NC(Cc1ccc(O)cc1)C(=O)O (centres undefined) do in these assays?
Calb FLC: inactive; Rin1-Abl PPI inh: inactive; CTSL1 counter-1: inactive; PfM18AAP inh-1: inactive

Results for COc1cc(CC(NC(C)=O)C(=O)NC2CCN(C(=O)Nc3ccccc3C)CC2)cc(OC)c1 (centres undefined) ?
Calb FLC: inactive; Rin1-Abl PPI inh: inactive; CTSL1 counter-1: inactive; PfM18AAP inh-1: inactive

Results for CCc1ccc(C(=O)NNc2ccc(S(N)(=O)=O)cc2)cc1 ?
Calb FLC: inactive; Rin1-Abl PPI inh: inactive; CTSL1 counter-1: inactive; PfM18AAP inh-1: 35; PfM18AAP inh-2: inactive; CTSL1 counter-2: inactive

What do the screens show for `CCCN(CC(=O)Nc1ccccc1OC)C(=O)CCC(=O)c1ccc(OCC)cc1`?
Rin1-Abl PPI inh: inactive

Results for CCNNC(=O)C(O)(Cc1ccccc1)Cc1ccccc1 ?
Calb FLC: inactive; Rin1-Abl PPI inh: inactive; CTSL1 counter-1: inactive; PfM18AAP inh-1: inactive

What do the screens show for `O=C(NNC(=S)Nc1ccccc1)Nc1ccccc1`?
Calb FLC: inactive; Rin1-Abl PPI inh: inactive; CTSL1 counter-1: inactive; PfM18AAP inh-1: 53.1; PfM18AAP inh-2: inactive; CTSL1 counter-2: inactive

Screening data as filed in PubChem.
